# The supplement of paper PMC12819154, “High-throughput peptide-centric local stability assay extends protein–ligand identification to membrane proteins, tissues and bacteria” (Nature Structural & Molecular Biology, 2025)
# Compound: CN[C@@H]1C[C@H]2O[C@@](C)([C@@H]1OC)n1c3ccccc3c3c4c(c5c6ccccc6n2c5c31)C(=O)NC4 [staurosporine]
# Assay: log2 fold change of tryptic peptide abundance, ligand vs vehicle (limited proteolysis) (log2 ratio); higher = more trypsin-susceptible (destabilized)
# Settings: ligand concentration: 20 uM; sample: mouse liver crude lysate; replicate design: treated separately
# UniProt Q9ERK4, sequence (Q9ERK4 whole entry): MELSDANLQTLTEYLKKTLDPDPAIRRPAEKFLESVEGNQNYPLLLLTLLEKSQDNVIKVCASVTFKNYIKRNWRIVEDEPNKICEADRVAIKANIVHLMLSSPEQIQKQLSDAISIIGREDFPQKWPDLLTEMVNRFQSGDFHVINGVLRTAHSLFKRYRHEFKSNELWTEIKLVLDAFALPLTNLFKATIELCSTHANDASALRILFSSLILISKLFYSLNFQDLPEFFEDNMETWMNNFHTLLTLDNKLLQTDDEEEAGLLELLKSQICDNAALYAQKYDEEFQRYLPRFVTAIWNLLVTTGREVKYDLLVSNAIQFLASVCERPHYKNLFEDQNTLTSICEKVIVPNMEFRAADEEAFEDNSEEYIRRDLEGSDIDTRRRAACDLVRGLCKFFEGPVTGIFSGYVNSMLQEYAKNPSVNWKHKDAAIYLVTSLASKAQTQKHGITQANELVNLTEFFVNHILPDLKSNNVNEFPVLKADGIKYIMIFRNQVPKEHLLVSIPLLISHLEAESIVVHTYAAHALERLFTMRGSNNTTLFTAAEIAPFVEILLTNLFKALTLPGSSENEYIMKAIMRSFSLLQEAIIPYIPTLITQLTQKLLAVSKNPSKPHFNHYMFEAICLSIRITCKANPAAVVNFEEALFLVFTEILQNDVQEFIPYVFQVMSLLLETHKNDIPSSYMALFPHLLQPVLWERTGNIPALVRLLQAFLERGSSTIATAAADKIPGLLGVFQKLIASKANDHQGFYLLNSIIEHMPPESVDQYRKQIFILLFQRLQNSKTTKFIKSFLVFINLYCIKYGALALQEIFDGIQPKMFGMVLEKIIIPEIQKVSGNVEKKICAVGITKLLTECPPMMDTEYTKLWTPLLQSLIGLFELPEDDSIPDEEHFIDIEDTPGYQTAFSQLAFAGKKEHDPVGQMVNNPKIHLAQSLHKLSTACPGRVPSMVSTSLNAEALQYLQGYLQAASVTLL
# UniProt Q8C050, sequence (Q8C050 whole entry): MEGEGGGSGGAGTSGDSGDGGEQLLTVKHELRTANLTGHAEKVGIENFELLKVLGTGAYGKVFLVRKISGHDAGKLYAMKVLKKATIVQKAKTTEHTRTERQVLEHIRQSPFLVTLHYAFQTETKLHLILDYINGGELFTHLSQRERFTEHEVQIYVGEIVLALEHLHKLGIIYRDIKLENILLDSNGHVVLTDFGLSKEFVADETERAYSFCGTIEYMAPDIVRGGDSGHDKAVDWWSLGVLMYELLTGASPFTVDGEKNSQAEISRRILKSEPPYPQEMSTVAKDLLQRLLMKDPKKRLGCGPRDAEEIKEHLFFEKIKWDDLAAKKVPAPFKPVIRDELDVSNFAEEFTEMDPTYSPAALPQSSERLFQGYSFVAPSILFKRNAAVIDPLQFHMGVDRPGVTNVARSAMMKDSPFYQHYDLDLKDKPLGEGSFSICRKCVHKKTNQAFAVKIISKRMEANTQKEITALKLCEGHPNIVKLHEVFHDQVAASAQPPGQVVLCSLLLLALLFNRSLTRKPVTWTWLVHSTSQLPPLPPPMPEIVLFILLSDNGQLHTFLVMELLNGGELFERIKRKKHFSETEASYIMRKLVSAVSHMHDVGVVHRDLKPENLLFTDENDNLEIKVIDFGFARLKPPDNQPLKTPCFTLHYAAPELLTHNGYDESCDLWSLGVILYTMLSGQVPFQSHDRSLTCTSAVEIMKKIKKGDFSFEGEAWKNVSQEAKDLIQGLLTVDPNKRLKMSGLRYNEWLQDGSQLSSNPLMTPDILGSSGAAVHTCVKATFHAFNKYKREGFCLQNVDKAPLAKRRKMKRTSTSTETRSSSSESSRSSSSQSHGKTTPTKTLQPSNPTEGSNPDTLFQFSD
# UniProt P14685, sequence (P14685 whole entry): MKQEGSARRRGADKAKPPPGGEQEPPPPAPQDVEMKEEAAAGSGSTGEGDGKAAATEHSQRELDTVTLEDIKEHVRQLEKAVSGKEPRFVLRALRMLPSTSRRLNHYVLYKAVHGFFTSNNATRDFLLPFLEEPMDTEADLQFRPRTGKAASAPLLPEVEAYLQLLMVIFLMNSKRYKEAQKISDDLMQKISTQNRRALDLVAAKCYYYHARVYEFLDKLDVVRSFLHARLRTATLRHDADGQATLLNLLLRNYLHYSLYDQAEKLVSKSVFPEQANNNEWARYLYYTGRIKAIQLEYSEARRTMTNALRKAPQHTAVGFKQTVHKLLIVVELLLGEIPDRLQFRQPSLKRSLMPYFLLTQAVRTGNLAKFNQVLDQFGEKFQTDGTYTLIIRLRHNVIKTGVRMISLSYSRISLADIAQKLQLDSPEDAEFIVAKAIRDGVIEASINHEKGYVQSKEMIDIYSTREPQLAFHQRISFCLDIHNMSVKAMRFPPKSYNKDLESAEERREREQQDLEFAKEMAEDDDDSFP
# UniProt Q6P4S6, sequence (Q6P4S6 whole entry): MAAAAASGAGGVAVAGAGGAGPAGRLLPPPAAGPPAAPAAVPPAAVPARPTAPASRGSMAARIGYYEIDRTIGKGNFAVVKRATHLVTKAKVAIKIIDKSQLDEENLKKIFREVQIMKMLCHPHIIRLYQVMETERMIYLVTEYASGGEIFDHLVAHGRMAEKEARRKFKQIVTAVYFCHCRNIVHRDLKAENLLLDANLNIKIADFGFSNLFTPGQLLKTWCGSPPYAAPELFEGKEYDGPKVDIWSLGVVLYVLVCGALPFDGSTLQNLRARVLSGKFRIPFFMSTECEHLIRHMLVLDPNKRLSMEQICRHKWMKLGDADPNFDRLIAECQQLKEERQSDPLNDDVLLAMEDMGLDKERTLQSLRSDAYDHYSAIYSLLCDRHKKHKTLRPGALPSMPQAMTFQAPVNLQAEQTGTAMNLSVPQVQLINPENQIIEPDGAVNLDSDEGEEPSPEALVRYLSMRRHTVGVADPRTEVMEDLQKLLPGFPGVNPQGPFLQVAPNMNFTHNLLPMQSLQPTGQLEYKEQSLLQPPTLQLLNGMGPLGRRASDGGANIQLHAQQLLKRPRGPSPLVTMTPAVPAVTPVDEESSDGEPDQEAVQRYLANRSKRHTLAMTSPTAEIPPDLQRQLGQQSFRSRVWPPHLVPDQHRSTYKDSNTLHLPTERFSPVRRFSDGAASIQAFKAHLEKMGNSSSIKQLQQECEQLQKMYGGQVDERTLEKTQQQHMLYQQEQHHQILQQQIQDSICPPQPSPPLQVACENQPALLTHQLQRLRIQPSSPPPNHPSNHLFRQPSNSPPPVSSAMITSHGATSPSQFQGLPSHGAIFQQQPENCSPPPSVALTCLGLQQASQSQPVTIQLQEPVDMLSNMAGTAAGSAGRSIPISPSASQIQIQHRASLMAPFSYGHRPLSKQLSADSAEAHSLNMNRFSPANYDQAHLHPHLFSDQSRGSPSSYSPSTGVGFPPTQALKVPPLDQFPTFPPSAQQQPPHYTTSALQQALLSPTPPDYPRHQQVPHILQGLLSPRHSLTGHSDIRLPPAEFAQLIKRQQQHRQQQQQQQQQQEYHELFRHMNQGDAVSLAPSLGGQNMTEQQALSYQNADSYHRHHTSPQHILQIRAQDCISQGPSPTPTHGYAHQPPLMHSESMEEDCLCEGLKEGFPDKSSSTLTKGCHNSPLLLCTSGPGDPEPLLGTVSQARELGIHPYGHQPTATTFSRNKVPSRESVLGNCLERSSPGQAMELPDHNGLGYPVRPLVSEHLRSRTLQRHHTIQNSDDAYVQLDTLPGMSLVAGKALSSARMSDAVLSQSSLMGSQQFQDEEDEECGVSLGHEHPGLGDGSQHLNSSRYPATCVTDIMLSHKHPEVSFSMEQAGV
# UniProt A2A8Z1, sequence (A2A8Z1 whole entry): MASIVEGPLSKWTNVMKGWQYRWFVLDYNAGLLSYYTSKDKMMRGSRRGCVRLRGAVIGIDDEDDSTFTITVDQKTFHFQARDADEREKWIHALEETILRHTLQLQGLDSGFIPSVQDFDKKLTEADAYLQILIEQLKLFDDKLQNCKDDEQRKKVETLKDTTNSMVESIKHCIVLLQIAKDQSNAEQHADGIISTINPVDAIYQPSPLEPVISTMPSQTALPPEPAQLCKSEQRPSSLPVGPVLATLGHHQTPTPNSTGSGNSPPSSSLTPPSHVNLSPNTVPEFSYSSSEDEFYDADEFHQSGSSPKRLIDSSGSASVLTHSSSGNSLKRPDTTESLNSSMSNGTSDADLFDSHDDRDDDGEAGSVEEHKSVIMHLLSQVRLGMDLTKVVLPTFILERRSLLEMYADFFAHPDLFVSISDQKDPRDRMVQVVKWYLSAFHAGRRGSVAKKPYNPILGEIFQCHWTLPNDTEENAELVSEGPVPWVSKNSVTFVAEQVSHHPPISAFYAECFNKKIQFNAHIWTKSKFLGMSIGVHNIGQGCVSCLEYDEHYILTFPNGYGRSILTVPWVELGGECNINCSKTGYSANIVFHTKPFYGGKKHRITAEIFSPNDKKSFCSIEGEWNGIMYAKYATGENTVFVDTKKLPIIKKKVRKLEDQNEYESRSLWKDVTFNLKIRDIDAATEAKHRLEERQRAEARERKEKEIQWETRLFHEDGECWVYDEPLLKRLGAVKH
# UniProt Q8R0Y8, sequence (Q8R0Y8 whole entry): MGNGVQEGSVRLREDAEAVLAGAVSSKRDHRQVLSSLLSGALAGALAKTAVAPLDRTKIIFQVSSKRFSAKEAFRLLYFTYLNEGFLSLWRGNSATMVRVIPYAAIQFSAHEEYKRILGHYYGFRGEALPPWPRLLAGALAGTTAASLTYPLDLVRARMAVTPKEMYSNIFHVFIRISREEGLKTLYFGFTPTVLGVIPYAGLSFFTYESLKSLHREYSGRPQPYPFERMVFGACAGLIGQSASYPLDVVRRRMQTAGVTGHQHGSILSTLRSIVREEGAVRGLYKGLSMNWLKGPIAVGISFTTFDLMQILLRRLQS
# UniProt P02088, sequence (P02088 whole entry): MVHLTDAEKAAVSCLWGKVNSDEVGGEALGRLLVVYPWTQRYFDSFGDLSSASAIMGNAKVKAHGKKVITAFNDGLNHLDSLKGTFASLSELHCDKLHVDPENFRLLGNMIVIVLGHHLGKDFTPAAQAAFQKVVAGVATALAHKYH
row,Target,log2 fold change
1,"UniProt P02088 (peptide sequence: DFTPAAQAAFQK, peptide start residue: 122)",0.285
2,"UniProt Q6P4S6 (peptide sequence: LIAECQQLKEER, peptide start residue: 329)",-1.43
3,"UniProt P35980 (peptide sequence: TNSTFNQVVLK, peptide start residue: 39)",0.658
4,"UniProt Q05421 (peptide sequence: FGPVFTLHLGQR, peptide start residue: 64)",0.247
5,"UniProt Q8C050 (peptide sequence: VLGTGAYGK, peptide start residue: 53)",-1.37
6,"UniProt Q7TSE6 (peptide sequence: LSDFGLCTGLKK, peptide start residue: 228)",-2.66
7,"UniProt P14685 (peptide sequence: ISLADIAQK, peptide start residue: 413)",-0.355
8,"UniProt Q9QXX4 (peptide sequence: AGQTTYNGVTDCFRK, peptide start residue: 555)",0.466
9,"UniProt A2A8Z1 (peptide sequence: VVLPTFILERR, peptide start residue: 391)",0.538
10,"UniProt Q9ERK4 (peptide sequence: LLQAFLER, peptide start residue: 707)",0.291
11,"UniProt Q8R0Y8 (peptide sequence: MQTAGVTGHQHGSILSTLR, peptide start residue: 254)",0.401
